The text below walks through data of PubChem BioAssay.

Experiment [1] in a line: enhancers of glutamate uptake in motor neurons, MN-1 cell line (AID 1612).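 Further: tested at 1 µM final; 0% = mean of DMSO vehicle wells on each plate; positive means more glutamate uptake than control and negative means less.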 The conditions noted are these: MN-1 motor neuron cells, stronger effect = higher value.
The nature of experiment [2]: reducers of polyQ inclusions in PC12 cells, cell-based, NGF-treated PC12, GFPQ80 (AID 1614).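 Further: lower means fewer inclusions and 0 means no inclusions at all.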 The conditions noted are these: PC12 NGF-treated GFP-polyQ80 inclusion reduction.
A short description of experiment [3]: suppressors of polyglutamine aggregation in yeast, 75Q-TubH (AID 1616). The settings on record: S. cerevisiae 75Q-TubH polyglutamine aggregation suppression; stronger effect = higher value.
A short description of experiment [4]: hESC survival regulators, cell-based (AID 493140).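 Further: cells exposed to compounds for four days before counting.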 The settings on record: human embryonic stem cell survival screen; stronger effect = higher value.
Experiment [5] is described as follows: circadian clock period modulators, cell-based, LOPAC library, luminescence reporter (AID 2774).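 Further: values are relative to mean of DMSO wells on each plate.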 The conditions noted are these: circadian reporter cells, at 7 µM, actives lie on both sides.

The structures appear in SMILES notation. The source made the active and inactive calls. How the calls were made is not given here.

For the compound `O=C(O)CCC(=O)c1ccc(-c2ccccc2)cc1`, the glutamate uptake change in experiment [1] turned out to be 6.02%. This compound showed an inclusion score in experiment [2] of 2. The aggregation suppression score in experiment [3] was -0.185. For the same compound, in experiment [4], the survival was 32.7 (inactive).

`NC(N)=NS(=O)(=O)c1ccc(N)cc1`: the glutamate uptake change in experiment [1] amounted to 5.91%. Besides, the inclusion score in experiment [2] was determined as 2. Moreover, in experiment [3], the aggregation suppression score turned out to be 1.54. In experiment [4], the survival was 11.5 (inactive).

As to `COc1cc(NS(=O)(=O)c2ccc(N)cc2)nc(OC)n1`, the glutamate uptake change in experiment [1] was -20.2%. The inclusion score in experiment [2] is 2. This compound showed an aggregation suppression score in experiment [3] of 1.32. For the same compound, the survival in experiment [4] was 3.33 (inactive).

As to `Cc1cccc(N(C)C(=S)Oc2ccc3ccccc3c2)c1`, the glutamate uptake change in experiment [1] was -6.25%. In experiment [2], this compound displayed an inclusion score of 2. In addition, the aggregation suppression score in experiment [3] was determined as 0.257. Further, the survival in experiment [4] is 27.3 (inactive).

For `OC(CCN1CCCCC1)(c1ccccc1)c1ccccc1`, in experiment [1], the glutamate uptake change is -4.45%. Further, the inclusion score in experiment [2] was found to be 2. In addition, the aggregation suppression score in experiment [3] came to 1.43. Moreover, the survival in experiment [4] was 3.42 (inactive).

In the case of `Cc1cc(CC(=O)O)n(C)c1C(=O)c1ccc(Cl)cc1`, the glutamate uptake change in experiment [1] is -4.24%. Moreover, the inclusion score in experiment [2] was determined as 2. The compound further showed an aggregation suppression score in experiment [3] of 0.565. Besides, in experiment [4], the survival was 3.5 (inactive).

For the compound `CCN(CC)CCOc1ccc(/C(=C(\Cl)c2ccccc2)c2ccccc2)cc1`, the glutamate uptake change in experiment [1] is -0.41%. This compound also showed an aggregation suppression score in experiment [3] of 0.524.

For the compound `CCN(CCCCOC(=O)c1ccc(OC)c(OC)c1)C(C)Cc1ccc(OC)cc1` (stereo not given), the glutamate uptake change in experiment [1] is 1.65%. The inclusion score in experiment [2] was determined as 2. In experiment [3], this compound showed an aggregation suppression score of 1.35. Besides, the survival in experiment [4] was 13.9 (inactive).

Consider `NCC1CCC(C(=O)O)CC1` (stereo not given), for which the glutamate uptake change in experiment [1] came out at 10.5%. In experiment [2], this compound came in with an inclusion score of 2. For the same compound, the aggregation suppression score in experiment [3] came to 1.21. For the same compound, in experiment [4], the survival is 17.8 (inactive).

In the case of `CC1(C)OC(=O)NC1=O`, the glutamate uptake change in experiment [1] worked out at 12.7%. The compound further returned an inclusion score in experiment [2] of 2. Moreover, in experiment [3], the aggregation suppression score stood at 1.01. For the same compound, the survival in experiment [4] is 9.33 (inactive).

For the compound `Cc1ccc(C(=O)c2ccc(CC(=O)O)n2C)cc1`, in experiment [1], the glutamate uptake change worked out at 12.3%. In addition, the inclusion score in experiment [2] came out at 2. The compound also returned an aggregation suppression score in experiment [3] of 0.801. For the same compound, the survival in experiment [4] was 3.83 (inactive).

`CC(C)(Oc1ccc(CCNC(=O)c2ccc(Cl)cc2)cc1)C(=O)O`: the glutamate uptake change in experiment [1] was 8.93%. The compound further showed an inclusion score in experiment [2] of 2. Moreover, in experiment [3], the aggregation suppression score is 1.44. In addition, the survival in experiment [4] is 15.2 (inactive).

Take `CC(=O)OC/C=C(C)/C=C/C=C(C)/C=C/C1=C(C)CCCC1(C)C`: the glutamate uptake change in experiment [1] is -12.9%. The compound further came in with an aggregation suppression score in experiment [3] of 0.917.

With `CCCc1ncc(C[n+]2ccccc2C)c(N)n1`, the glutamate uptake change in experiment [1] turned out to be 5.76%. In experiment [2], this compound returned an inclusion score of 1.5. In experiment [3], this compound had an aggregation suppression score of 0.986. Also, the survival in experiment [4] was 8.58 (inactive).

For `Cc1ccccc1N1C(=O)c2cc(S(N)(=O)=O)c(Cl)cc2NC1C` (stereo not given), in experiment [1], the glutamate uptake change was found to be 2.13%. In experiment [2], the inclusion score amounted to 2. Moreover, the aggregation suppression score in experiment [3] was 1.18. The survival in experiment [4] is 25.6 (inactive).

As to `Cc1ncc([N+](=O)[O-])n1CCO`, the glutamate uptake change in experiment [1] stood at 20.8%. Besides, in experiment [2], the inclusion score turned out to be 2. In experiment [3], this compound yielded an aggregation suppression score of 0.969. The survival in experiment [4] was 10.8 (inactive).

On to `Cn1c(=O)c2c(ncn2CCO)n(C)c1=O`, for which, in experiment [1], the glutamate uptake change was 2.77%. The compound further registered an inclusion score in experiment [2] of 2. Moreover, the aggregation suppression score in experiment [3] turned out to be 1.2. The survival in experiment [4] was 29.2 (inactive).

As to `CC(C(=O)O)c1ccc(C(=O)c2cccs2)cc1` (stereo not given), in experiment [1], the glutamate uptake change was 15.6%. Besides, the inclusion score in experiment [2] amounted to 2. In addition, the aggregation suppression score in experiment [3] stood at 0.589. The survival in experiment [4] is 6.67 (inactive).

As for `CC(=O)Oc1ccc(C(c2ccc(OC(C)=O)cc2)c2ccccn2)cc1`, the glutamate uptake change in experiment [1] amounted to 13%. For the same compound, the inclusion score in experiment [2] is 2. Besides, the aggregation suppression score in experiment [3] came out at 1.23. The survival in experiment [4] is 9.25 (inactive).

As to `CC(=O)Nc1ccc(O)cc1`, the glutamate uptake change in experiment [1] was -4.6%. In experiment [2], this compound registered an inclusion score of 2. The same compound yielded an aggregation suppression score in experiment [3] of 1.73. In addition, the survival in experiment [4] is 5.25 (inactive).

Turning to `CCCCCCOc1ccccc1C(N)=O`, in experiment [1], the glutamate uptake change came out at 0.56%. Further, the aggregation suppression score in experiment [3] came out at 0.156.

Regarding `CCCCOc1ccc(OCCCN2CCOCC2)cc1`, the glutamate uptake change in experiment [1] was 6.69%. In addition, in experiment [2], the inclusion score stood at 2. This compound returned an aggregation suppression score in experiment [3] of 1.24. Moreover, the survival in experiment [4] is 2 (inactive).

Consider `OCC(O)CN1CCN(c2ccccc2)CC1` (stereo not given), for which the glutamate uptake change in experiment [1] turned out to be 0.23%. Moreover, in experiment [2], the inclusion score amounted to 2. The compound also gave an aggregation suppression score in experiment [3] of 1.04. Besides, the survival in experiment [4] was 19.2 (inactive).

`O=C(Cn1ccnc1[N+](=O)[O-])NCCO`: the glutamate uptake change in experiment [1] was 16.4%. The compound further returned an inclusion score in experiment [2] of 2. This compound showed an aggregation suppression score in experiment [3] of 0.925. The survival in experiment [4] is 5.17 (inactive).

`COc1cc(C(=O)NCc2ccc(OCCN(C)C)cc2)cc(OC)c1OC`: the glutamate uptake change in experiment [1] amounted to 0.14%. Moreover, the inclusion score in experiment [2] was 2. This compound gave an aggregation suppression score in experiment [3] of 0.824. In addition, the survival in experiment [4] was 15.8 (inactive).

For `CCn1cc(C(=O)O)c(=O)c2cnc(N3CCNCC3)nc21`, in experiment [1], the glutamate uptake change is -1.23%. Also, the inclusion score in experiment [2] was 2. In experiment [3], the aggregation suppression score came to 1.16. In experiment [4], the survival is 5.25 (inactive).

For `O=C(O)CCC(=O)Nc1ccc(S(=O)(=O)Nc2nccs2)cc1`, the glutamate uptake change in experiment [1] stood at 14.7%. In experiment [2], this compound gave an inclusion score of 2. Besides, the aggregation suppression score in experiment [3] amounted to 1.1. Moreover, the survival in experiment [4] is 6.17 (inactive).

Take `Cc1c(N(C)CS(=O)(=O)O)c(=O)n(-c2ccccc2)n1C`: the glutamate uptake change in experiment [1] was -8.12%. Moreover, the inclusion score in experiment [2] came out at 2. In experiment [3], this compound registered an aggregation suppression score of 1.09. For the same compound, the survival in experiment [4] is 3.25 (inactive).

For the compound `NC(N)=NCCN1CCCCCCC1`, in experiment [1], the glutamate uptake change was -19.4%. The inclusion score in experiment [2] turned out to be 2. The compound further had an aggregation suppression score in experiment [3] of 1.06. Also, the survival in experiment [4] was 13.9 (inactive).

On to `CS(=O)(=O)c1ccc([C@@H](O)[C@@H](CO)NC(=O)C(Cl)Cl)cc1`, for which the glutamate uptake change in experiment [1] came to 16.7%. In experiment [2], this compound displayed an inclusion score of 2. The same compound displayed an aggregation suppression score in experiment [3] of 0.726. Moreover, the survival in experiment [4] is 14.4 (inactive).

On to `O=C(O)c1ccccc1Nc1cccc(C(F)(F)F)c1`, for which, in experiment [1], the glutamate uptake change was -15.4%. This compound showed an inclusion score in experiment [2] of 2. Moreover, the aggregation suppression score in experiment [3] is -0.092. For the same compound, the survival in experiment [4] was 25.2 (inactive).

`CN1CCOC(c2ccccc2)c2ccccc2C1` (stereo not given): in experiment [1], the glutamate uptake change was 0.43%. The compound also displayed an inclusion score in experiment [2] of 1.5. Besides, the aggregation suppression score in experiment [3] was found to be 1.44. Moreover, the survival in experiment [4] was 21.3 (inactive).

In the case of `CN1CCC(OC(c2ccccc2)c2ccccc2)CC1`, the glutamate uptake change in experiment [1] is 17.3%. The same compound came in with an inclusion score in experiment [2] of 2. Further, the aggregation suppression score in experiment [3] amounted to 1.27. In experiment [4], the survival is 4.58 (inactive).

Consider `CO[C@@]1(NC(=O)C(C(=O)O)c2ccc(O)cc2)C(=O)N2C(C(=O)O)=C(CSc3nnnn3C)CO[C@@H]21` (stereo not given in full), for which, in experiment [1], the glutamate uptake change came to 0.13%. In experiment [2], this compound displayed an inclusion score of 1. Also, the aggregation suppression score in experiment [3] amounted to 1.14. Moreover, in experiment [4], the survival is 6.42 (inactive).

For the compound `C1CCC(C(CC2CCCCN2)C2CCCCC2)CC1` (stereo not given), in experiment [1], the glutamate uptake change was -10.9%. This compound also yielded an aggregation suppression score in experiment [3] of 0.885. For the same compound, the survival in experiment [4] is 6 (inactive).

For `Oc1c(Br)cc(Br)c2cccnc12`, in experiment [1], the glutamate uptake change was determined as 4.76%. The aggregation suppression score in experiment [3] was -0.0132.

Take `CCN(CC)CCOC(=O)C(c1ccccc1)C1CCCCC1` (stereo not given): the glutamate uptake change in experiment [1] came out at 1.54%. The compound also came in with an aggregation suppression score in experiment [3] of 1.17. For the same compound, the survival in experiment [4] was 3.67 (inactive).

With `C/C=C(/C(=C/C)c1ccc(O)cc1)c1ccc(O)cc1`, the glutamate uptake change in experiment [1] is -21.7%. In experiment [3], the aggregation suppression score is 0.184. Moreover, the survival in experiment [4] is 5.92 (inactive).

For `NC(CO)C(=O)NNCc1ccc(O)c(O)c1O` (stereo not given), the glutamate uptake change in experiment [1] was determined as 11.3%. The compound also registered an aggregation suppression score in experiment [3] of 1.23. Besides, the period change in experiment [5] is 0.075 h (inactive). Also, in experiment [4], the survival was 2.42 (inactive).
